# This is part of a sample that, as a whole, favours compounds with a hit. Of some 83,000 tested, about 20% had one in any assay.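 96-well plates, one dose, 48 hours. Percent growth reported; active if below 10.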 A number with no mark means an inactive call. Active and inactive are the calls of the source.
# System: HL-60(TB) leukemia
# Assay: NCI-60 one-dose screen, 48 h (100 = growth as untreated, 0 = no growth, -100 = all killed)
# Settings: 10 µM unless noted
row,Compound,growth
1,C=CCN1CCCC1=O,47.1%
2,Cc1ccc(S(=O)(=O)N(CCc2ccc(Cl)cc2)S(=O)(=O)c2ccc(C)cc2)cc1,85.3%
3,S=CN1CCCCC1,102%
4,CCCCc1ccc(NC(=O)C(F)(F)F)cc1,71.2%
5,CCn1cc(C(=O)N/N=C/c2ccccc2)c(=O)c2cc(F)c(N3CCNC(C)C3)c(F)c21 (stereo not given),18.1%
6,OC(c1cc(-c2ccccc2)nc2ccc(Cl)cc12)C1CCCCN1 (stereo not given),49.7%
7,CC[C@H](Nc1ncnc2nc[nH]c12)c1nc2cccc(CC(=O)c3ccc(C(=O)NO)cc3)c2c(=O)n1-c1ccccc1,75.5%
8,CC(C)[C@H]1CC[C@H]2[C@@H](CC[C@H]3[C@](C)(CN)CCC[C@]23C)C1,71.8%
9,CC(C)CC(NC(=O)OCC1c2ccccc2-c2ccccc21)C(=O)O (stereo not given),105%
10,O=C(CCCCCCc1nc2ccc(Br)cc2[nH]1)NO,2.12% (active)
11,CCOC(=O)c1cnn(CC(O)CC)c1NC(=O)NCc1ccccc1C(F)(F)F (stereo not given),76.4%
12,CC(C)=C(NC(=O)c1ccccc1)C(=O)O,110%
13,COc1ccc(Nc2ncc(I)c(NCCCNC(=O)C3CCC3)n2)cc1,-37.6% (active)
14,CCOC(=O)c1c(C(=O)OCC)c2cc(-c3ccn4c(C(=O)c5ccccc5)c(C(=O)OCC)c(C(=O)OCC)c4c3)ccn2c1C(=O)c1ccccc1,86.3%
15,OC1Cc2ccccc2C1,100%
16,Oc1cc(O)c2c(=S)cc(-c3ccc(Cl)cc3)oc2c1,37.6%
17,c1ccc(-c2n(Cc3ccc4ccccc4n3)cc[n+]2Cc2ccc3ccccc3n2)cc1,-33.1% (active)
18,COc1cc2c(c(OC)c1OC)-c1ccc(NN(C(=O)c3ccccc3)C(=O)c3ccccc3)c(=O)cc1[C@@H](NC(C)=O)CC2 (tested in a mixture with another compound),-1.35% (active)
19,CCCN1CCN(c2ccc3nc(-c4ccc5nc(-c6cc(OC)c(OC)c(OC)c6)[nH]c5c4)[nH]c3c2)CC1,97.4%
20,CCN(CC)CCOc1ccc(/C(=C(\C)c2ccc(Cl)cc2)c2ccc(Cl)cc2)cc1,41.4%

row,Compound,growth
1,c1cc[n+](Cc2c3ccccc3cc3c2ccc2ccccc23)cc1,36%
2,CC/C(Cc1ccccc1)=C(\c1ccc(OCCCN(C)C)cc1)c1ccc(OC(=O)NCc2ccccc2)cc1,57.2%
3,COc1cc(/C=C2\CN(C(=O)CCN3CCC(=NO)CC3)C/C(=C\c3cc(OC)c(OC)c(OC)c3)C2=O)cc(OC)c1OC,-27.9% (active)
4,O=C1c2cccc3c([N+](=O)[O-])ccc(c23)C(=O)N1CCCCl,-25.4% [100 µM] (active)
5,C(/C=C/c1ccccc1)=Nc1ccc(CCc2ccc(N=C/C=C/c3ccccc3)cc2)cc1,42.9%
6,O=C(CC(=O)c1cccc(Cl)c1)c1cccc(Cl)c1,4.17% (active)
7,CCOC(=O)c1cc(C(=O)c2ccc(Br)cc2)n2ccc(/C=C/c3cc[n+](CC(=O)c4ccc(OC)cc4)cc3)cc12,58.1%
8,CCc1c2c(nc3ccc(OC(=O)OCc4ccc(B5OC(C)(C)C(C)(C)O5)cc4)cc13)-c1cc3c(c(=O)n1C2)COC(=O)[C@]3(O)CC,12%
9,COc1ccc2nc3cc(Cl)ccc3c(NCCNc3c4ccc(Cl)cc4nc4ccc(OC)cc34)c2c1,-75% (active)
10,COc1cc2cc(Oc3ccc(NC(=O)Nc4ccc(Cl)c(C(F)(F)F)c4)cc3)c(C)nc2cc1OCCN1CCOCC1,11%
11,COc1ccc(/C=N/NC(=O)c2cnn3c2NC(c2ccccc2)C3)cc1OC (stereo not given),36.4%
12,COc1cccc(/C=C2\Oc3cc(OCCCN4CCCC4)ccc3C2=O)c1OC,96.3%
13,c1ccc(CN2COc3c(ccc4c3OCN(Cc3ccccc3)C4)C2)cc1,-19% (active)
14,COC(=O)[C@H](Cc1cn(C)cn1)NC(=O)[C@H](Cc1ccccc1)NC(=O)Nc1cc(C(F)(F)F)cc(C(F)(F)F)c1,-67.9% [100 µM] (active)
15,Clc1ccc2c(NCCNc3nc(-c4ccccc4)cc(-c4ccccc4)n3)ccnc2c1,-46.6% (active)
16,O=C1C(=O)c2ccccc2C(O)=C1CCCc1ccc(Oc2ccccc2)cc1,44.3%
17,CC(=O)SC1CC(=O)C=C2CCC3C4CCC(=O)OC4(C)CCC3C21C (stereo not given),103%
18,CC(=O)NC(CCC(=O)c1ccccc1)C(=O)O (stereo not given),75.9%
19,COc1cc2cc(NCc3ccc(OC(F)F)cc3)nc(C)c2cc1OC,38.7%
20,C=CCOC(=O)C(=O)OCC=C,68.7%

# Reference: PubChem BioAssay (NCI)
